The campaign covered roughly 5,500 compounds. About 2,000 (36%) were called active. Not shown: some 18% with an inconclusive outcome. Rule as the data show it: active = normalized growth mostly below about 0.91 (no sharp cut-off); inconclusive = no clear call, values can overlap the other calls; inactive = mostly above about 0.92. Some of the results follow.
Experiment: chemical genetic growth profiling, strain panel (AID 1159580);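 also: tested at 20 µM; growth read once vehicle control cultures reached saturation at 30 °C; 1 = growth at the plate median or of vehicle wells; lower values mean less growth of the strain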
Conditions: growth OD

Measured: normalized growth

COc1c(O)cc(O)cc1O
inactive: S. cerevisiae deletion strains, locus YJR066W, strain TOR1, active compounds read low 0.977 | S. cerevisiae deletion strains, locus YKL009W, strain mrt4, active compounds read low 1.07 | S. cerevisiae deletion strains, locus YKL068W, active compounds read low 0.995 | S. cerevisiae deletion strains, locus YKL085W, strain MDH1 (second series), active compounds read low 1.02 | S. cerevisiae deletion strains, locus YKL085W, strain MDH1, active compounds read low 1.02 | S. cerevisiae deletion strains, locus YKL160W, strain elf1, active compounds read low 1.02 | S. cerevisiae deletion strains, locus YKR001C, strain vps1, active compounds read low 1.01 | S. cerevisiae deletion strains, locus YKR026C, strain gcn3, active compounds read low 0.991 | S. cerevisiae deletion strains, locus YKR091W, strain srl3, active compounds read low 0.996 | S. cerevisiae deletion strains, locus YLL001W, strain dnm1, active compounds read low 0.999 | S. cerevisiae deletion strains, locus YLL026W, active compounds read low 0.994 | S. cerevisiae deletion strains, locus YLL041C, strain sdh2, active compounds read low 0.996 | S. cerevisiae deletion strains, locus YLR027C, strain aat2, active compounds read low 0.985 | S. cerevisiae deletion strains, locus YLR039C, strain RIC1, active compounds read low 1.06 | S. cerevisiae deletion strains, locus YLR058C, strain SHM2, active compounds read low 1.01 | S. cerevisiae deletion strains, locus YLR102C, strain apc9, active compounds read low 0.987 | S. cerevisiae deletion strains, locus YLR113W, strain HOG1, active compounds read low 1.03 | S. cerevisiae deletion strains, locus YLR221C, strain rsa3, active compounds read low 0.992 | S. cerevisiae deletion strains, locus YLR258W, strain gsy2, active compounds read low 0.997 | S. cerevisiae deletion strains, locus YLR262C, strain YPT6 (second series), active compounds read low 1.02 | S. cerevisiae deletion strains, locus YLR262C, strain YPT6, active compounds read low 1.08 | S. cerevisiae deletion strains, locus YLR268W, strain sec22, active compounds read low 1.05 | S. cerevisiae deletion strains, locus YLR320W, strain mms22, active compounds read low 0.994 | S. cerevisiae deletion strains, locus YLR330W, strain CHS5, active compounds read low 1.01 | S. cerevisiae deletion strains, locus YLR342W, strain FKS1 (second series), active compounds read low 1.08 | S. cerevisiae deletion strains, locus YLR342W, strain FKS1, active compounds read low 0.997 | S. cerevisiae deletion strains, locus YLR357W, strain rsc2, active compounds read low 0.958 | S. cerevisiae deletion strains, locus YLR370C, strain arc18, active compounds read low 0.992 | S. cerevisiae deletion strains, locus YLR371W, strain rom2, active compounds read low 0.984 | S. cerevisiae deletion strains, locus YLR384C, strain iki3, active compounds read low 1 | S. cerevisiae deletion strains, locus YLR418C, strain cdc73, active compounds read low 0.988 | S. cerevisiae deletion strains, locus YML016C, strain PPZ1, active compounds read low 0.994 | S. cerevisiae deletion strains, locus YML032C, strain rad52, active compounds read low 1.02 | S. cerevisiae deletion strains, locus YML120C, strain ndi1, active compounds read low 1 | S. cerevisiae deletion strains, locus YML124C, strain tub3, active compounds read low 0.997 | S. cerevisiae deletion strains, locus YMR058W, strain fet3, active compounds read low 1.01 | S. cerevisiae deletion strains, locus YMR078C, strain ctf18, active compounds read low 0.986 | S. cerevisiae deletion strains, locus YMR125W, strain sto1, active compounds read low 0.992 | S. cerevisiae deletion strains, locus YMR129W, active compounds read low 0.99 | S. cerevisiae deletion strains, locus YMR205C, strain PFK2, active compounds read low 0.997 | S. cerevisiae deletion strains, locus YMR223W, strain ubp8, active compounds read low 1.01 | S. cerevisiae deletion strains, locus YMR231W, strain pep5, active compounds read low 0.967 | S. cerevisiae deletion strains, locus YMR307W, strain GAS1, active compounds read low 1.08 | S. cerevisiae deletion strains, locus YNL067W, strain RPL9B, active compounds read low 1 | S. cerevisiae deletion strains, locus YNL071W, strain lat1, active compounds read low 1 | S. cerevisiae deletion strains, locus YNL128W, strain TEP1, active compounds read low 1.04 | S. cerevisiae deletion strains, locus YNL183C, strain NPR1, active compounds read low 0.988 | S. cerevisiae deletion strains, locus YNL209W, strain ssb2, active compounds read low 1.02 | S. cerevisiae deletion strains, locus YNL233W, strain BNI4, active compounds read low 0.99 | S. cerevisiae deletion strains, locus YNL248C, strain rpa49, active compounds read low 1 | S. cerevisiae deletion strains, locus YNL250W, strain rad50, active compounds read low 0.956 | S. cerevisiae deletion strains, locus YNL271C, strain bni1, active compounds read low 0.994 | S. cerevisiae deletion strains, locus YNL298W, strain CLA4, active compounds read low 0.998 | S. cerevisiae deletion strains, locus YNL307C, strain MCK1, active compounds read low 0.998 | S. cerevisiae deletion strains, locus YNL322C, strain KRE1 (second series), active compounds read low 0.987 | S. cerevisiae deletion strains, locus YNR049C, strain mso1, active compounds read low 0.994 | S. cerevisiae deletion strains, locus YNR052C, strain pop2, active compounds read low 0.985 | S. cerevisiae deletion strains, locus YOL012C, strain htz1 0.85 | S. cerevisiae deletion strains, locus YOL147C, strain pex11, active compounds read low 1 | S. cerevisiae deletion strains, locus YOR001W, strain rrp6, active compounds read low 1.01 | S. cerevisiae deletion strains, locus YOR061W, strain CKA2, active compounds read low 1.01 | S. cerevisiae deletion strains, locus YOR069W, strain VPS5, active compounds read low 0.986 | S. cerevisiae deletion strains, locus YOR070C, strain gyp1, active compounds read low 1.02 | S. cerevisiae deletion strains, locus YOR080W, strain dia2, active compounds read low 0.99 | S. cerevisiae deletion strains, locus YOR083W, strain WHI5, active compounds read low 1.01 | S. cerevisiae deletion strains, locus YOR106W, strain vam3, active compounds read low 1.04 | S. cerevisiae deletion strains, locus YOR136W, strain idh2, active compounds read low 0.991 | S. cerevisiae deletion strains, locus YOR144C, strain elg1, active compounds read low 1 | S. cerevisiae deletion strains, locus YOR184W, strain ser1, active compounds read low 1.1 | S. cerevisiae deletion strains, locus YOR231W, strain MKK1, active compounds read low 1.04 | S. cerevisiae deletion strains, locus YOR265W, strain rbl2, active compounds read low 1.02 | S. cerevisiae deletion strains, locus YOR270C, strain vph1, active compounds read low 1.04 | S. cerevisiae deletion strains, locus YOR290C, strain snf2, active compounds read low 1.01 | S. cerevisiae deletion strains, locus YOR316C, strain cot1, active compounds read low 0.99 | S. cerevisiae deletion strains, locus YPL051W, strain arl3, active compounds read low 1 | S. cerevisiae deletion strains, locus YPL055C, strain LGE1, active compounds read low 1.07 | S. cerevisiae deletion strains, locus YPL078C, strain atp4, active compounds read low 1.01 | S. cerevisiae deletion strains, locus YPL106C, strain sse1, active compounds read low 0.986 | S. cerevisiae deletion strains, locus YPL240C, strain hsp82, active compounds read low 1 | S. cerevisiae deletion strains, locus YPL241C, strain CIN2, active compounds read low 1.01 | S. cerevisiae deletion strains, locus YPL256C, strain CLN2, active compounds read low 1.02 | S. cerevisiae deletion strains, locus YPR119W, strain clb2, active compounds read low 0.997 | S. cerevisiae deletion strains, locus YPR141C, strain kar3, active compounds read low 0.971 | S. cerevisiae deletion strains, locus YPR163C, strain tif3, active compounds read low 0.997 | S. cerevisiae deletion strains, locus YPR167C, strain met16, active compounds read low 0.992 | S. cerevisiae deletion strains, strain wtn01, active compounds read low 1.03 | S. cerevisiae strains, strain wild type, active compounds read low 1.05
